According to PubChem BioAssay (NCI):
This is part of a sample that, as a whole, favours compounds with a hit. Of some 79,000 tested, about 15% had one in any assay. A number with no mark means an inactive call. Activity calls are given as the source filed them. Rule as the data show it: active = growth inhibition above about 70%; inactive = the rest.

Test: NCI Yeast Anticancer Drug Screen. Data for the rad50EPP+ strain (AID 151);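 also: 0% = growth of vehicle-treated control cultures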
Settings: S. cerevisiae rad50 mutant strain, active compounds read high
Protocol: Growth inhibition of yeast strains with defined genetic alterations is measured as a screen for potential anti-cancer activity. Selected strains with alterations in DNA damage repair or cell cycle control were exposed to compounds and growth inhibition was measured relative to vehicle treated controls. The strain used in this assay is rad50EPP+

O=C1c2ccccc2-c2ccc(N=Cc3ccccc3)cc21
growth inhibition (at 1.2 µM): -2% | growth inhibition (at 3.7 µM): 24% | growth inhibition (at 11.0 µM): 34% | growth inhibition (at 33.0 µM): 87% (active) | growth inhibition (at 100.0 µM): 97% (active)

c1ccc(-c2cc(C3CO3)c3ccccc3n2)cc1 (stereo not given)
growth inhibition (at 1.2 µM): 2% | growth inhibition (at 3.7 µM): 6% | growth inhibition (at 11.0 µM): 24% | growth inhibition (at 33.0 µM): 46% | growth inhibition (at 100.0 µM): 68%

COc1cc(C2C3=C(COC3=O)Oc3cc4c(cc32)OCO4)cc(OC)c1O (stereo not given)
growth inhibition (at 1.2 µM): -2% | growth inhibition (at 3.7 µM): 0% | growth inhibition (at 11.0 µM): 1% | growth inhibition (at 33.0 µM): -3% | growth inhibition (at 100.0 µM): 0%

CC1=NN(C(=O)c2ccccc2O)C(=O)/C1=C/c1ccco1
growth inhibition (at 1.2 µM): 9% | growth inhibition (at 3.7 µM): 45% | growth inhibition (at 11.0 µM): 49% | growth inhibition (at 33.0 µM): 48% | growth inhibition (at 100.0 µM): 93% (active)

CC(C)OC(=O)NNc1cccc(Cl)c1
growth inhibition (at 1.2 µM): 6% | growth inhibition (at 3.7 µM): 33% | growth inhibition (at 11.0 µM): 93% (active) | growth inhibition (at 33.0 µM): 98% (active) | growth inhibition (at 100.0 µM): 98% (active)

Cc1c(Cl)c(C)c(Cl)c(O)c1Cl
growth inhibition (at 1.2 µM): -21% | growth inhibition (at 3.7 µM): -9% | growth inhibition (at 11.0 µM): -6% | growth inhibition (at 33.0 µM): 75% (active) | growth inhibition (at 100.0 µM): 93% (active)

Cc1cccc(/C=N/NC(=S)NC2CCCCC2)n1
growth inhibition (at 1.2 µM): -8% | growth inhibition (at 3.7 µM): -8% | growth inhibition (at 11.0 µM): -13% | growth inhibition (at 33.0 µM): -13% | growth inhibition (at 100.0 µM): -12%

O=C(NCCNCCNC(=O)c1cc(-c2ccccc2)nc2ccccc12)c1cc(-c2ccccc2)nc2ccccc12
growth inhibition (at 1.2 µM): -1% | growth inhibition (at 3.7 µM): 2% | growth inhibition (at 11.0 µM): 3% | growth inhibition (at 33.0 µM): 9% | growth inhibition (at 100.0 µM): 9%
